Assay outcomes deposited in PubChem by Broad Institute.
A1 inh: A1 inhibition; MEF A1-2A-BIM cells, caspase-Glo luminescence, 3 h; percent of clofoctol signal, DMSO as zero; caspase activation, % (concentration not given with the values); 21,000 tested, 0.51% active; AID 2241;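 active = most replicate scores above 10, or exactly half above 10 with mean activity above 10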;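 note: effector caspase 3 and 7 activity cleaving a DEVD luciferin substrate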
BJeLR viability: compounds reducing viability of BJeLR cells | BJeLR fibroblasts viability, CellTiterGlo ATP luminescence, 48 h; HRASV12, hTERT and SV40 LT/ST transformed | viability loss activity score, % (concentration not given with the values) | 30,000 tested, 0.64% active | AID 2275; in the data active = viability loss activity score above about 50%;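 note: higher score means fewer live cells and less ATP luminescence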
Starred values were filed as active, the others as inactive; . = not tested or not shown. This is a sample that favours compounds with a hit; in the whole collection about 0.9% have one here.

SMILES | A1 inh | BJeLR viability
N#C/C(=C\c1[nH]c2ccccc2c1O)C(=N)N1CCOCC1 | . | 0.0
COc1ccccc1Nc1c2c(nc3ccc(NC(=O)/C=C/c4cccs4)cc13)CCCC2 | . | 20.6
CC(C)NC(=O)c1nnc(Cc2cccc(Cl)c2)o1 | . | -3.2
CCN1CSC(=S)N(Cc2ccccc2)C1 | -0.8 | 53.6*
C=C(C)C(=O)O[C@H]1C[C@@]2(C)OC(=CC2=O)/C(COC(C)=O)=C\[C@H]2OC(=O)C(=C)C12 (stereo partly specified) | 1.6 | 61.3*
Cc1cccc(NC(=O)C(NC(=O)c2ccc(C34CC5CC(CC(C5)C3)C4)cc2)C(C)C)n1 (stereo unspecified) | . | 1.4
Cn1cnc([N+](=O)[O-])c1Sc1ncnc2nc[nH]c12 | -0.6 | 87.6*
Nc1cc(C(F)(F)F)ccc1Oc1ccc(C2CCCCC2)cc1 | 11.4* | 4.6
N#CSCC(=O)C12CC3CC(CC(C3)C1)C2 | 36.2* | 23.5
CCc1ccc2nc(Nc3nc4ccccc4c(=O)[nH]3)nc(C)c2c1 | -3.8 | 87.2*
O=C(NCCCc1ccccc1)C1c2ccccc2Oc2ccccc21 | . | -3.6
Cc1sc2ncnc(Oc3cccc(C(F)(F)F)c3)c2c1-c1ccccc1 | -1.0 | -0.3
CC1OC(OC2C(C(=O)O)OC(O[C@H]3CC[C@@]4(C)C(CC[C@]5(C)C4CC=C4C6CC(C)(C)CC[C@]6(C(=O)OC6OC(CO)C(O)C(O)C6O)CC[C@]45C)C3(C)C)C(O)C2O)C(OC2OCC(O)C(O)C2O)C(O)C1O (stereo partly specified) | 0.0 | -1.9
CCc1c(C)c(C#N)c2nc3ccccc3n2c1N1CCN(CCO)CC1 | . | -1.0
c1ccc(-c2nc(C34CC5CC(CC(C5)C3)C4)cs2)cc1 | -1.3 | 13.4
Cc1ccc2nc(-c3ccccc3)cn2c1 | -6.5 | 77.6*
Cc1c(Cc2ccccc2)c(Cl)n2c(nc3ccccc32)c1C#N | 1.7 | 63.9*
CCC1CCCCN1C(=O)Cn1c(=O)n(-c2cc(F)ccc2F)c(=O)c2sccc21 (stereo unspecified) | . | 0.4
CCN1CNC(=S)N(c2ccccc2)C1 | 0.3 | 3.9
C=C1C(=O)O[C@@H]2[C@H]3O[C@]3(C)CCC=C(C)CC[C@@H]12 | -0.1 | 17.1
Cc1cc(-c2c(C(=O)Sc3ccccc3)c(C)nn2-c2ccccc2)no1 | -0.4 | 0.5
COc1ccccc1C1CCN(Cc2cccc3ccccc23)CC1 | 1.9 | 1.6
O=S(=O)(c1ccc(-c2csc(Nc3ccc(Br)cc3)n2)cc1)N1CCCCC1 | 14.7* | 9.2
Cc1ccc2oc(=O)c3cnn(CC(=O)NC(C)C)c3c2c1 | . | 9.6
CC(=O)NC(C)c1ccccc1 (stereo unspecified) | -0.1 | -3.1
SMILES | A1 inh | BJeLR viability
Cc1ccc(-c2nc(-c3ccccc3)no2)cc1 | -5.9 | 9.7
Cc1[nH]c2ccccc2c1C(c1ccccc1)N1CCN(C)CC1 (stereo unspecified) | 65.7* | 40.2
CC1=CCC[C@@H]2[C@](CCc3ccoc3)(C(=O)O)[C@H](C)CC[C@@]12C | 0.5 | -2.6
O=C(c1ccc2c(c1)C(=O)c1ccccc1-2)c1ccccc1Br | -0.3 | 5.0
O=C(CCN1C(=O)C2C3C=CC(C3)C2C1=O)NC(c1ccccc1)c1ccccc1 (stereo unspecified) | . | -5.9
CCCN1C/C(=C/c2ccc(OC)cc2)C(=O)/C(=C/c2ccc(OC)cc2)C1 | . | 70.1*
CCOc1ccccc1N(C)C(=O)c1cc2cc3ccc(OC)cc3nc2s1 | . | -4.4
CN(C)S(=O)(=O)c1ccc2c(c1)c(=O)c(C(=O)NCc1ccccc1)cn2C | . | 1.8
Cc1ccnc(Nc2nc3ccccc3o2)n1 | . | 49.8*
